# According to PubChem BioAssay AID1159580 (chemical genetic matrix, 2015):
# “And” between values parts separate entries of the source, which are not always exact repeats. Identical values can stand only once. About 2,000 (36%) of roughly 5,500 compounds were called active. Roughly 18% stayed inconclusive and do not appear here. Cut-off read from the data, not from the text of the source: active = normalized growth mostly below about 0.91 (no sharp cut-off); inconclusive = no clear call, values can overlap the other calls; inactive = mostly above about 0.92. Some of the results follow.
# Assay: chemical genetic growth profiling, strain panel (AID 1159580);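 note: tested at 20 µM; growth read once vehicle control cultures reached saturation at 30 °C; 1 = growth at the plate median or of vehicle wells; lower values mean less growth of the strain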
# Details: S. cerevisiae deletion strains, growth OD
structure (smiles),measurement,setting,value
O=C(O)c1cc2ccccc2c(Cc2c(O)c(C(=O)O)cc3ccccc23)c1O,normalized growth,"locus YAL021C, strain ccr4, stronger effect = lower value",0.967 (inactive)
same,normalized growth,"locus YAL026C, strain drs2, stronger effect = lower value",1.01 (inactive)
same,normalized growth,"locus YAL030W, strain snc1, stronger effect = lower value",0.994 (inactive)
same,normalized growth,"locus YBL061C, strain skt5, stronger effect = lower value",0.99 (inactive)
same,normalized growth,"locus YBR009C, strain hhf1, stronger effect = lower value",0.988 (inactive)
same,normalized growth,"locus YBR021W, strain FUR4, stronger effect = lower value",1.02 (inactive)
same,normalized growth,"locus YBR023C, strain chs3, stronger effect = lower value",0.996 (inactive)
same,normalized growth,"locus YBR171W, strain sec66, stronger effect = lower value",1 (inactive)
same,normalized growth,"locus YBR229C, strain ROT2, stronger effect = lower value",1.01 (inactive)
same,normalized growth,"locus YBR231C, strain swc5, stronger effect = lower value",0.977 (inactive)
same,normalized growth,"locus YBR279W, strain paf1, stronger effect = lower value",0.99 (inactive)
same,normalized growth,"locus YCL011C, strain gbp2, stronger effect = lower value",1 (inactive)
same,normalized growth,"locus YCL016C, strain dcc1, stronger effect = lower value",0.989 (inactive)
same,normalized growth,"locus YCL029C, strain bik1, stronger effect = lower value",1.01 (inactive)
same,normalized growth,"locus YCL061C, strain MRC1, stronger effect = lower value",1 (inactive)
same,normalized growth,"locus YCL069W, strain vba3, stronger effect = lower value",1 (inactive)
same,normalized growth,"locus YCR088W, strain abp1, stronger effect = lower value",1.01 (inactive)
same,normalized growth,"locus YDL005C, strain med2, stronger effect = lower value",1 (inactive)
same,normalized growth,"locus YDL035C, strain GPR1, stronger effect = lower value",1.01 (inactive)
same,normalized growth,"locus YDL040C, strain nat1, stronger effect = lower value",0.995 (inactive)
same,normalized growth,"locus YDL074C, strain BRE1, stronger effect = lower value",0.94 (inactive)
same,normalized growth,"locus YDL101C, strain DUN1, stronger effect = lower value",1 (inactive)
same,normalized growth,"locus YDL134C, strain PPH21, stronger effect = lower value",0.997 (inactive)
same,normalized growth,"locus YDL185W, strain tfp1, stronger effect = lower value",1.01 (inactive)
same,normalized growth,"locus YDL192W, strain arf1, stronger effect = lower value",1 (inactive)
same,normalized growth,"locus YDR001C, strain nth1, stronger effect = lower value",1.01 (inactive)
same,normalized growth,"locus YDR069C, strain doa4, stronger effect = lower value",0.989 (inactive)
same,normalized growth,"locus YDR101C, strain arx1, stronger effect = lower value",1.01 (inactive)
same,normalized growth,"locus YDR137W, strain rgp1, stronger effect = lower value",1.04 (inactive)
same,normalized growth,"locus YDR159W, strain sac3, stronger effect = lower value",0.97 (inactive)
same,normalized growth,"locus YDR162C, strain NBP2, stronger effect = lower value",0.985 (inactive)
same,normalized growth,"locus YDR195W, strain ref2",0.977 (inactive)
same,normalized growth,"locus YDR297W, strain sur2, stronger effect = lower value",0.995 (inactive)
same,normalized growth,"locus YDR318W, strain mcm21, stronger effect = lower value",0.988 (inactive)
same,normalized growth,"locus YDR334W, strain swr1, stronger effect = lower value",0.996 (inactive)
same,normalized growth,"locus YDR335W, strain msn5, stronger effect = lower value",1.01 (inactive)
same,normalized growth,"locus YDR388W, stronger effect = lower value",0.996 (inactive)
same,normalized growth,"locus YDR392W, strain spt3, stronger effect = lower value",0.911 (inactive)
same,normalized growth,"locus YDR502C, strain sam2, stronger effect = lower value",1 (inactive)
same,normalized growth,"locus YEL003W, strain gim4, stronger effect = lower value",1.02 (inactive)
same,normalized growth,"locus YEL037C, strain rad23, stronger effect = lower value",0.999 (inactive)
same,normalized growth,"locus YEL061C, strain CIN8 (second series), stronger effect = lower value",1 (inactive)
same,normalized growth,"locus YEL061C, strain CIN8, stronger effect = lower value",1.03 (inactive)
same,normalized growth,"locus YER015W, strain faa2, stronger effect = lower value",0.988 (inactive)
same,normalized growth,"locus YER016W, strain bim1, stronger effect = lower value",1 (inactive)
same,normalized growth,"locus YER110C, stronger effect = lower value",0.989 (inactive)
same,normalized growth,"locus YER111C, strain swi4, stronger effect = lower value",1.01 (inactive)
same,normalized growth,"locus YER155C, strain BEM2 (second series), stronger effect = lower value",0.962 (inactive)
same,normalized growth,"locus YER155C, strain BEM2, stronger effect = lower value",0.992 (inactive)
same,normalized growth,"locus YER167W, strain BCK2, stronger effect = lower value",1 (inactive)
same,normalized growth,"locus YFR010W, strain ubp6, stronger effect = lower value",1.01 (inactive)
same,normalized growth,"locus YGL078C, strain dbp3, stronger effect = lower value",1.01 (inactive)
same,normalized growth,"locus YGL086W, strain mad1, stronger effect = lower value",1 (inactive)
same,normalized growth,"locus YGL167C, strain pmr1, stronger effect = lower value",0.994 (inactive)
same,normalized growth,"locus YGL173C, strain kem1, stronger effect = lower value",0.997 (inactive)
same,normalized growth,"locus YGL227W, strain vid30, stronger effect = lower value",1 (inactive)
same,normalized growth,"locus YGL240W, strain doc1, stronger effect = lower value",0.96 (inactive)
same,normalized growth,"locus YGL248W, strain PDE1, stronger effect = lower value",0.998 (inactive)
same,normalized growth,"locus YGL253W, strain hxk2, stronger effect = lower value",1.01 (inactive)
same,normalized growth,"locus YGR078C, strain PAC10, stronger effect = lower value",0.996 (inactive)
same,normalized growth,"locus YGR135W, strain pre9, stronger effect = lower value",0.99 (inactive)
same,normalized growth,"locus YGR252W, strain gcn5, stronger effect = lower value",0.978 (inactive)
same,normalized growth,"locus YHR013C, strain ard1, stronger effect = lower value",0.966 (inactive)
same,normalized growth,"locus YHR027C, strain rpn1, stronger effect = lower value",1 (inactive)
same,normalized growth,"locus YHR030C, strain SLT2, stronger effect = lower value",1.01 (inactive) and 0.859 (inactive)
same,normalized growth,"locus YHR079C, strain IRE1 (second series), stronger effect = lower value",0.992 (inactive)
same,normalized growth,"locus YHR079C, strain IRE1, stronger effect = lower value",0.844 (active)
same,normalized growth,"locus YHR094C, strain hxt1, stronger effect = lower value",0.999 (inactive)
same,normalized growth,"locus YHR129C, strain ARP1, stronger effect = lower value",0.995 (inactive)
same,normalized growth,"locus YHR142W, strain chs7, stronger effect = lower value",1.02 (inactive)
same,normalized growth,"locus YHR200W, strain rpn10, stronger effect = lower value",0.991 (inactive)
same,normalized growth,"locus YIL066C, strain RNR3, stronger effect = lower value",0.986 (inactive)
same,normalized growth,"locus YIL073C, strain SPO22, stronger effect = lower value",1.02 (inactive)
same,normalized growth,"locus YIL125W, strain kgd1, stronger effect = lower value",0.994 (inactive)
same,normalized growth,"locus YIR030C, strain dcg1, stronger effect = lower value",1 (inactive)
same,normalized growth,"locus YJL092W, strain hpr5, stronger effect = lower value",1.01 (inactive)
same,normalized growth,"locus YJL095W, strain BCK1 (second series), stronger effect = lower value",0.992 (inactive)
same,normalized growth,"locus YJL095W, strain BCK1, stronger effect = lower value",0.99 (inactive) and 0.866 (active)
same,normalized growth,"locus YJL115W, strain asf1, stronger effect = lower value",1 (inactive)
same,normalized growth,"locus YJL129C, strain trk1, stronger effect = lower value",0.976 (inactive)
same,normalized growth,"locus YJL134W, strain LCB3, stronger effect = lower value",0.99 (inactive)
same,normalized growth,"locus YJL154C, strain vps35, stronger effect = lower value",1 (inactive)
same,normalized growth,"locus YJL164C, strain tpk1, stronger effect = lower value",0.99 (inactive)
same,normalized growth,"locus YJL166W, strain qcr8, stronger effect = lower value",0.992 (inactive)
same,normalized growth,"locus YJL168C, strain set2, stronger effect = lower value",0.977 (inactive)
same,normalized growth,"locus YJL187C, strain SWE1 (second series), stronger effect = lower value",1 (inactive)
same,normalized growth,"locus YJL187C, strain SWE1, stronger effect = lower value",1.02 (inactive)
